Records with an inconclusive call do not appear. Active and inactive are the calls of the source. The calls were made as follows: active = hit-call score of the fitted dose curve at least 0.9, where 1 is the maximum; inconclusive = response in the unintended direction; inactive = score below 0.9.

This experiment is described as follows: CLD_ACTIN_24hr: CellzDirect (CLD) Gene Expression Assay for Baseline Control (Actin) at 24 hours (AID 2283670). How it is done:
CLD_24hr is a cell-based, multiplexed-readout assay that uses hepatocyte, a human liver primary cell, with measurements taken at 24 hours after chemical dosing in a 96-well plate.CLD_ACTIN_24hr is one of 16 assay component(s) measured or calculated from the CLD_24hr assay. It is designed to make measurements of mRNA induction, a form of inducible reporter, as detected with chemiluminescence signals by Quantitative Nuclease Protection Assay (qNPA) technology.Data from the assay component CLD_ACTIN_24hr was analyzed at the endpoint, CLD_ACTIN_24hr, in the positive analysis fitting direction relative to DMSO as the negative control and baseline of activity. Using a type of inducible reporter, gain-of-signal activity can be used to understand changes in the reporter gene as they relate to the gene ACTA1. Furthermore, this assay endpoint can be referred to as a secondary readout, because this assay has produced multiple assay endpoints where this one serves a background control function. To generalize the intended target to other relatable targets, this assay endpoint is annotated to the background measurement intended target family, where subfamily is baseline control.
Human hepatocyte cultures were treated daily for two consecutive days with fresh dosing solutions containing appropriate concentrations of the 320 ToxCast chemicals (chemical identities were blinded to CellzDirect and other ToxCast collaborators), vehicle control (0.2% DMSO), and positive control inducers as summarized in Table 1. Due to the large number of treatment groups and chemicals examined, the ToxCast chemicals were divided into two groups (spanning two independent cultures of hepatocytes from separate donor preparations (Hu778: ToxCast plates 1 and 2; Hu776: ToxCast plates 3 and 4). Each preparation of human hepatocyte cultures was treated with respective vehicle control, medium only control, set of six positive controls/reference chemicals for the five hepatic receptor pathways, and a subset of eight of the ToxCast chemicals (indoxacarb, pyrithiobac-sodium, norflurazon, cyhalofop-butyl, methomyl, thiram, acetochlor, and propiconazole). These replicate data, coupled with internal replicates designed within the blinded ToxCast chemical library, provided additional data to evaluate interindividual differences between hepatocyte preparations and their potential impact on chemical profiles.Cell morphology and integrity were evaluated using phase-contrast microscopy as an indicator of hepatocyte cell health (Tyson & Green, 1987). Cultures for each treatment group (i.e., media, vehicle [0.2% DMSO], positive control inducers [multiple concentrations], and the ToxCast chemicals [multiple concentrations]) were observed and cell morphology was assessed relative to vehicle control cultures at each harvest time point (0, 6, 24, or 48 h). […] Images were evaluated at the conclusion of the study to assess changes in cell integrity and account for the effects of chemical exposure on uncharacteristic changes in concentration-dependent gene expression profiles. The results from these determinations of apparent cytotoxicity were annotated (yes/no) alongside the corresponding qNPA data for reference.At the conclusion of each treatment period, hepatocyte cultures (96-well) were washed with 1 volume of HBSS, lysed by addition of 25 ul ArrayPlate lysis buffer (HTG, Tucson, AZ), and 70 ul/well of Denaturation Oil, denatured by incubation at 95C for 10 min, and frozen at approximately -70C until analysis by nuclease protection assay (qNPA) (Roberts et al., 2007). For qNPA analysis, cell lysates were thawed at 50C for approximately 30 min, qNPA probes were added, and samples were incubated at 95C for 10 min to begin the detection process by denaturing the target RNA, dissociating the duplexes and secondary structure hybridization. At the conclusion of the hybridization period, S1 nuclease reagent was added to each sample to digest all nonprotected nucleotides at 50C for 60-90 min. […]
In the case of `CCCCCCC(C)OC(=O)COc1nc(F)c(Cl)c(N)c1Cl` (configuration not stated), the call was inactive.

Regarding `CCC(C)OC(=O)N1CCCCC1CCO` (configuration not stated), the call was inactive.

Turning to `C=CCOC(Cn1ccnc1)c1ccc(Cl)cc1Cl` (configuration not stated), the compound was called inactive.

Consider `COC(=O)c1ccccc1S(=O)(=O)NC(=O)Nc1nc(OC(F)F)cc(OC(F)F)n1`, for which the compound was called inactive.

As to `CCCCCOC(=O)COc1cc(N2C(=O)C3=C(CCCC3)C2=O)c(F)cc1Cl`, the compound was called inactive.

Turning to `COc1c(Cl)ccc(Cl)c1C(=O)O`, the compound was called inactive.

With `COC(=O)c1ccc(I)cc1S(=O)(=O)NC(=O)Nc1nc(C)nc(OC)n1`, the outcome was inactive.

As for `CCCCOC(=O)C(C)Oc1ccc(Oc2ccc(C(F)(F)F)cn2)cc1` (configuration not stated), the result was inactive.

On to `CCCCOC(=O)[C@@H](C)Oc1ccc(Oc2ccc(C(F)(F)F)cn2)cc1`, for which the result was inactive.

As to `CCCOC(=O)c1ccc(C(=O)OCCC)nc1`, the outcome was inactive.

Regarding `O=C(O)C1(C(=O)Nc2ccc(Cl)cc2Cl)CC1`, the result was inactive.

`CCCN(CCC)C(=O)SCC`: the compound was called inactive.

Regarding `c1ccc(Nc2ccccc2)cc1`, the compound was called inactive.

For `N#CSCSc1nc2ccccc2s1`, the result was inactive.

As to `COc1nc(C)nc(NC(=O)NS(=O)(=O)c2ccccc2OCCCl)n1`, the call was inactive.

Take `CCOC(=O)COc1cc(-n2ncc(C(F)(F)F)c(C)c2=O)c(F)cc1Cl`: the result was inactive.

Regarding `CC1(C)C(C=C(Cl)Cl)C1C(=O)OCc1cccc(Oc2ccccc2)c1` (configuration not stated), the call was inactive.

On to `COC(=O)c1ccccc1C(=O)O`, for which the outcome was inactive.

For `CSC(=O)c1cccc2nnsc12`, the result was inactive.

With `CCOC(=O)C(C)Oc1ccc(Oc2nc3ccc(Cl)cc3o2)cc1` (configuration not stated), the compound was called inactive.

As for `COC(=O)c1c(Cl)nn(C)c1S(=O)(=O)NC(=O)Nc1nc(OC)cc(OC)n1`, the compound was called inactive.

Consider `COC(=O)c1ccc(CNS(C)(=O)=O)cc1S(=O)(=O)NC(=O)Nc1nc(OC)cc(OC)n1`, for which the compound was called inactive.

Take `CCOC(=O)NCCOc1ccc(Oc2ccccc2)cc1`: the outcome was inactive.

In the case of `CC(C)(C)[C@@H](O)[C@@H](Cc1ccc(Cl)cc1)n1cncn1`, the result was inactive.

Consider `CC(C)(c1ccc(O)cc1)c1ccc(O)cc1`, for which the outcome was inactive.

Take `S=C(S)NCCNC(=S)S.[Mn+2].[S-]C([S-])=NCCN=C([S-])[S-].[Zn+2]`: the result was inactive.

Consider `Oc1ccc(C(c2ccc(O)cc2)C(Cl)(Cl)Cl)cc1`, for which the outcome was inactive.

The values above are taken from PubChem BioAssay (EPA / NIEHS).
